This is a sample that favours compounds with a hit; in the whole collection about 0.86% have one here.
FEN1 inh = blocks human flap endonuclease 1. AID 588795. Recombinant FEN1 flap cleavage, fluorescence, 15 min. P39748. hit rate 0.35% among 390,000. Potency, µM (doses to about 114 µM), most hits filed as inhibitors; also: nearly all actives have a fitted effect of over 65% in size
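Potency values derive from four-parameter Hill fits of normalized qHTS data. The reaction used 10 nM FEN1 preincubated 15 min at room temperature with compound, then 50 nM DNA substrate, read at 0 and 15 min.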
PGK inhibitor = T. brucei PGK inhibition. P07378. PGK/GAPDH coupled, Kinase-Glo luminescence, 60 min. Potency, µM (doses to about 57.5 µM), actives largely listed as inhibitors. hit rate 0.043% among 380,000. AID 602233; also: nearly all actives have a fitted effect of over 60% in size
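Luminescent ATP detection (Kinase-Glo Plus) follows a 60-minute room-temperature incubation, with wells lacking PGK as controls. Buffer: 100 mM TEA (pH 7.6), 5 mM MgCl2, 0.01% Tween-20. Coupling enzyme GAPDH (100 nM final) supplies unstable 1,3-BPG in-well.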
BLM helicase inh = blocks DNA unwinding by human BLM helicase; P54132; recombinant BLM DNA unwinding, fluorescence dequenching; Potency, µM (series often up to 56.1 µM), hits mostly inhibitors; hit rate 0.2% among 350,000; AID 2528; also: nearly all actives have a fitted effect of over 35% in size
Target sequence (P54132 whole entry, looked up): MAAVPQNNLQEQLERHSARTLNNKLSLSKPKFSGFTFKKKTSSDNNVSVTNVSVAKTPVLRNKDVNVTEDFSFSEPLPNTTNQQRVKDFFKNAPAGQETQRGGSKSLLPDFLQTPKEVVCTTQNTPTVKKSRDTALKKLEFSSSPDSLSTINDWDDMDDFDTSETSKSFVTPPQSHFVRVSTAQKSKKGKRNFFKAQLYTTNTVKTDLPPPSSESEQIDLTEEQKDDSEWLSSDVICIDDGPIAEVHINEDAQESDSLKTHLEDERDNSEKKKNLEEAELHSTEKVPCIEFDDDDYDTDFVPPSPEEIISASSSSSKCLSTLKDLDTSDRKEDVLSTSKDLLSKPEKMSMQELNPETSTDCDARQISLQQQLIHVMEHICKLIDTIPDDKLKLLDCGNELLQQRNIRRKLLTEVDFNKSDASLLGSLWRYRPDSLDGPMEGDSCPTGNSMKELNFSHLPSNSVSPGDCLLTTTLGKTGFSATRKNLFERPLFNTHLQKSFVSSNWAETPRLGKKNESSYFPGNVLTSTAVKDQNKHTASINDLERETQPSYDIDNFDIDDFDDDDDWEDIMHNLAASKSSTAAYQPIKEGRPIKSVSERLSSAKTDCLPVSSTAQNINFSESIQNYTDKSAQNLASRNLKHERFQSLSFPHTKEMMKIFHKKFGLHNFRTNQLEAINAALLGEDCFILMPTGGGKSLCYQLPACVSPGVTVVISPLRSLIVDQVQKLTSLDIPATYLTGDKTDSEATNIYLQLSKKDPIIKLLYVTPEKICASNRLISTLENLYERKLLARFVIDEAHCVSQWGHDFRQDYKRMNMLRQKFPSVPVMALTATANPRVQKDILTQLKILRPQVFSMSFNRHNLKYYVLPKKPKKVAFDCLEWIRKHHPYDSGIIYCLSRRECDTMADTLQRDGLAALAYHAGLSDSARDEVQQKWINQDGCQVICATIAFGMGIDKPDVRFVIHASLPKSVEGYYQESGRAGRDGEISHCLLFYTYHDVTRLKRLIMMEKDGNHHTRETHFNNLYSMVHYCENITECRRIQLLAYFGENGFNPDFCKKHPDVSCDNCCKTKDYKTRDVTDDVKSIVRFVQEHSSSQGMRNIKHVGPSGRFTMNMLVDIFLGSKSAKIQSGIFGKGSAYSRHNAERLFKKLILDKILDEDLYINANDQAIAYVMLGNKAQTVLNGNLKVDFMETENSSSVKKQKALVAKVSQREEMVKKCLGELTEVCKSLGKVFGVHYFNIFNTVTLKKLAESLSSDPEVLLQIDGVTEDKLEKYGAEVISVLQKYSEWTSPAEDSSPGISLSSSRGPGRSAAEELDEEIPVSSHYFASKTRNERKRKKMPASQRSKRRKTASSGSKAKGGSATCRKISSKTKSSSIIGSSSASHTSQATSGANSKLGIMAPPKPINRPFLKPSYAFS
RECQ1 helicase = blocks DNA unwinding by human RECQ1; P46063; RECQ1 DNA unwinding, red fluorescence kinetic read; Potency, µM (highest dose often 57.3 µM), most hits filed as inhibitors; hit rate 0.54% among 240,000; AID 2549; also: nearly all actives have a fitted effect of over 30% in size
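50 nM RECQ1T1 preincubated 15 min with compound in Tris pH 8.0 buffer with MgCl2, DTT, Tween-20 and 2.5 ug/ml poly(dI-dC); started with 200 nM TAMRA/BHQ-2 forked duplex and 2 mM ATP. Unwinding read as fluorescence (525/598 nm), two reads 2 h apart.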
APEX1 inh = inhibitors of human APE1 endonuclease. P27695. recombinant APE1, TAMRA/BHQ-2 abasic DNA cleavage fluorescence. Potency, µM (highest dose often 65.8 µM), hits mostly inhibitors. hit rate 0.35% among 350,000. AID 2517; also: nearly all actives have a fitted effect of over 55% in size
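Enzyme (0.75 nM final) and test compound are incubated 15 min at room temperature before adding 50 nM quenched THF abasic-site duplex. Cleavage dequenches TAMRA, followed at 525/598 nm over three reads one minute apart.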
GLS inh = blocks human kidney-isoform glutaminase activity. O94925. GLS enzymatic activity, qHTS titration. Potency, µM (titrated, usually from 45.5 µM), usual class: inhibitors. hit rate 0.21% among 410,000
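Two-point fluorescence kinetic (t0, 30 min RT) for hKGA; glutamate detected via glutamate oxidase–HRP–Amplex Red. Substrate: 1 mM L-glutamine solution; buffer 45 mM KH2PO4, pH 8.2.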
Numbers stand for hits; i = inactive; ? = inconclusive; nt = no result given; [ ] = dose if it differs, or a comment. Calls follow the shape of the dose curve; as a rule, active = well fitted curve in the direction sought with a large enough effect; inconclusive = small, poorly fitted or top-dose-only effect, or another doubt; inactive = no such curve, though single readings can be large; an effect the other way counts as inactive or inconclusive.

SMILES	FEN1 inh	PGK inhibitor	BLM helicase inh	RECQ1 helicase	APEX1 inh	GLS inh
NC(=O)N/N=C/c1ccc(-c2ccc(S(=O)(=O)Nc3ncccn3)cc2)o1	i	i	nt	nt	i	i
Cc1c(N2C(=O)c3ccc4c5c(ccc(c35)C2=O)CC4)c(=O)n(-c2ccccc2)n1C	50µM	?	14µM	11µM	?	?
Cc1cccc(-c2csc(N3CCC(C(N)=O)CC3)n2)c1	nt	nt	nt	nt	i	nt
Clc1ccc2c(NNc3ccccc3Cl)ccnc2c1	i	i	i	i	i	i
Cc1cccc(/N=C/c2c(O)cc(C)oc2=O)n1	i	i	i	28µM	i	i
Nc1ccccc1/C=C/c1ccnc2ccccc12	i	nt	nt	nt	nt	nt
COc1cc(OC)c(/C=C/c2ccc3ccccc3[n+]2C)c(OC)c1	25.1µM	nt	nt	nt	nt	nt
Nc1ccc(C(=O)Nc2ccc3c(O)cc(S(=O)(=O)O)cc3c2)cc1	?	i	nt	nt	nt	6.3µM
CCC[n+]1c(/C=C/c2c(OC)cc(OC)cc2OC)ccc2ccccc21	28.2µM	nt	nt	nt	nt	nt
COc1ccc(CC(=O)n2[nH]c(=O)ccc2=O)cc1OC	i	i	i	i	?	10µM
O=C(O)c1ccc(/C=N/Nc2cccc(C(F)(F)F)c2)cc1	i	i	i	i	i	14.1µM
CCc1ccc(C(=O)OCC(=O)Nc2c(C)n(C)n(-c3ccccc3)c2=O)cc1	nt	i	nt	nt	nt	i
CC1=NN(c2ccccc2)C(=O)/C1=C/c1cccs1	?	i	i	i	i	i
O=C(Cn1cc[n+](CC(=O)c2ccccc2)c1)c1ccccc1	i	i	i	22.4µM	i	i
Cc1ccc(-c2nc3ccccn3c2Nc2ccccc2C)o1	i	nt	nt	nt	nt	nt
Cc1cc(Oc2ccccc2)nc(C#N)n1	i	nt	nt	nt	nt	nt
Cc1ccccc1NC1=C/C(=N\S(=O)(=O)c2cccs2)c2ccccc2C1=O	i	i	20µM	i	i	i
COc1cccc(NC(=O)C2CCCN(c3ncnc4onc(-c5ccc(F)cc5)c34)C2)c1 (stereo unspecified)	i	i	i	nt	nt	i
Cc1c(N2C(=O)/C(=C\c3ccc(N(C)C)cc3)N(C)C2=S)c(=O)n(-c2ccccc2)n1C	?	i	i	28µM	i	i
O=C(C[N+]12CN3CN(CN(C3)C1)C2)c1ccc(I)cc1	i	nt	nt	nt	nt	nt
COc1ccc(-n2nc(C(=O)N3CCC(N4CCCCC4)CC3)c3c4ccccc4n(C)c3c2=O)cc1	89.1µM	i	i	nt	i	i
O=C(CC1SC(=O)N(c2ccccc2)C1=O)Nc1ccc(Cl)cc1 (stereo unspecified)	i	i	i	i	i	11µM
COc1ccc(OC)c(NC(=O)C(=O)/C=C(\O)c2cc(OC)ccc2OC)c1	39.8µM	i	i	i	i	i
Cn1cnc2c1c(=O)n(Cc1cccc(F)c1)c(=O)n2C	i	i	i	nt	i	i
O=C(CN1CCN(c2ccccc2O)CC1)NCCCc1ccccc1	i	i	i	i	i	5µM
SMILES	FEN1 inh	PGK inhibitor	BLM helicase inh	RECQ1 helicase	APEX1 inh	GLS inh
COc1cccc(/C=N/Nc2ncnc3c2[nH]c2ccc(C)cc23)c1OC	i	i	14µM	i	i	i
Cc1nc2c(C(=O)NCc3ccccc3Cl)cnn2c(C)c1Cc1ccccc1	i	i	i	nt	nt	i
CCc1cnc2ccccc2c1/C=C/c1ccc(N(C)C)cc1	i	nt	nt	nt	nt	nt
Cc1ccc(C)c(-n2c3nc(=O)[nH]c(=O)c-3cc3cc([N+](=O)[O-])ccc32)c1	?	i	20µM	i	i	i
O=C(O)CCc1ccc(-c2cccs2)n1CCc1ccccc1	i	i	i	i	i	i
Cc1c(C(=O)NCc2cccc(Br)c2)oc2ccc3c(c12)C(=O)CC(C)(C)O3	89.1µM	nt	i	nt	nt	i
COc1ccc(N/C(C)=C/C(=S)Nc2ccccc2)cc1	i	i	i	i	i	12.6µM
COc1ccc2[nH]c3c(=O)n(Cc4ccc(C(=O)N5CCCCCC5)cc4)c(=S)[nH]c3c2c1	i	i	i	i	i	i
Cc1ccc(S(=O)(=O)N[C@H]2COC(=O)[C@@H](C)COC(=O)C/C=C\[C@H]2C)cc1	nt	nt	i[12.4 µM]	i[11.5 µM]	i[12.4 µM]	nt
CC(C)(C)n1ncc2c(=O)n(Cc3ccc(C#N)c(F)c3)cnc21	i	nt	nt	nt	i	nt
CN1CCc2nc3sc(C(=O)Nc4cccc(C#N)c4)c(N)c3cc2C1	40µM	nt	i	nt	nt	i
Cn1c(NCCCCO)nc2c1c(=O)n(Cc1ccc(Cl)cc1)c(=O)n2C	i	i	i	nt	nt	12.6µM
COc1cc(/C=C2\SC(=S)N(NS(=O)(=O)c3ccccc3)C2=O)ccc1O	i	i	i	28µM	i	i
Cc1cc(C)cc(N2CC(c3nc(-c4ccccc4C)no3)CC2=O)c1 (stereo unspecified)	i	i	i	nt	nt	i

Screens deposited in PubChem BioAssay by National Center for Advancing Translational Sciences (NCATS).
